Results on 9 molecules are retold here after PubChem BioAssay (NCATS).

Several values for one entry are separate records, joined by “and”; a condition that tells them apart may be missing. Equal entries are not always repeated. Records with an inconclusive call do not appear. For part of these data: Entries with a potency or affinity are not part of this list. Activity calls are given as the source filed them.

Assay [1] can be described thus: qHTS assay for small molecule agonists of the antioxidant response element (ARE) signaling pathway measured by Nrf2-dependant transcriptional activity (AID 720636; active = well fitted curve in the direction sought with a large enough effect in the repeat runs; an effect the other way counts as inactive or inconclusive; note: % of control where 0% means no effect). The procedure, abridged:
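Nrf2-dependent transcription read as ONE-Glo luciferase signal from ARE-luc HepG2 reporter cells after 16 hr compound treatment at 37 C, 5% CO2, in assay medium with 1% dialyzed FBS.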
In general terms: qHTS replaces the single test concentration by a dilution series.

Assay [2] is described as follows: qHTS assay for small molecule agonists of the antioxidant response element (ARE) signaling pathway measured by Nrf2-dependant transcriptional activity - cell viability counter screen (AID 720653; active = well fitted curve in the direction sought with a large enough effect in the repeat runs; an effect the other way counts as inactive or inconclusive; note: % is set by controls: 0 for no effect and ±100 for the full control effect). The settings on record: ARE-bla HepG2 viability, CellTiter-Glo ATP luminescence, 16 h; stronger effect = lower value. The procedure, abridged: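 Cytotoxicity counter screen: intracellular ATP quantified by CellTiter-Glo luminescence in the same ARE-bla HepG2 plates, after 16 h compound exposure and a 2 h beta-lactamase substrate step.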

Assay [3] can be described thus: qHTS Assay for Identifying Gametocytocidal Compounds (AID 743244).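 Note: % is set by controls: 0 for no effect and ±100 for the full control effect; actives lower the fluorescent signal which means gametocytes are killed.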 The settings on record: P. falciparum 3D7 stage III-V gametocytes, alamarBlue, 72 h; max response: stronger effect = lower value. An outline of the steps: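 3D7 gametocytes, stages III–V, 20,000/well; cpd 72 h, 37 °C/5% CO2; + alamarBlue 24 h; fluor. Ex 525/Em 598.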
Assay [4] is described as follows: qHTS assay for cell viability of HEK293 cells (AID 743288). Note: % is set by controls: 0 for no effect and ±100 for the full control effect; nearly all actives have a fitted effect of over 50% in size. The settings on record: ATP luminescence (CellTiter-Glo), 18 h, stronger effect = lower value. An outline of the steps:
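Readout is luciferase-coupled ATP content (CellTiter-Glo luminescence, 30 min room temperature) as a measure of metabolically competent cells. Parental HEK293 cells were plated 5 h or more before compound addition, then treated 18 h at 37 C.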

Assay [5] in a line: qHTS assay for cell viability of the p53RE-bla HCT-116 cell line (AID 743292). Note: nearly all actives have a fitted effect of over 55% in size. Note: potency is the fitted concentration of half-maximal effect. The procedure, abridged:
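ATP-based luminescent viability (CellTiter-Glo, 30 min RT) after 16 h compound treatment at 37 C of p53RE-bla HCT-116 cells, seeded at 4,000 cells/well and rested 5 h before dosing.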

The conditions of assay [6]: Ebola virus entry assay, green fluorescence channel.
A short description of assay [7]: qHTS assay for small molecule antagonists of the retinoid-related orphan receptor gamma (ROR-gamma) signaling pathway - cell viability counter screen (AID 720652; active = well fitted curve in the direction sought with a large enough effect in the repeat runs; an effect the other way counts as inactive or inconclusive;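 note: CHO reporter cells with doxycycline-induced ROR-gamma expression; compound exposure lasted 16 hr before ATP read; % is set by controls: 0 for no effect and ±100 for the full control effect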). The procedure, abridged: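 Steps: seed CHO cells bearing TET-inducible ROR and ROR response element-luciferase; rest 5 hr at 37 C; add compound, then doxycycline; incubate 16 hr; add CellTiter-Glo and read luminescence as ATP-based viability.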

Assay [8] is described as follows: qHTS for Activators of Parkin Expression: LOPAC Validation Assay (NLuc Reporter) (AID 720572). The procedure, abridged:
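Compound effects on Parkin promoter activity were measured as NanoLuc luminescence after 24 h at 37 C. The neuronal reporter line also carried FLuc, which was read first. LOPAC compounds were tested at 7 concentrations, with normalization to DMSO (0%) and positive control (100%).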

Assay [9] concerns the target T1, Hexokinase-4 (Homo sapiens) + Glucokinase regulatory protein (Homo sapiens) (UniProt P35557+Q14397). As to the kind of experiment: qHTS assay for inhibitors of recombinant human GCK-GKRP interaction: Diaphorase-coupled assay (AID 743205). The procedure, abridged: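 A kinetic fluorescence read (Ex 525/Em 590 nm, every minute for 30 minutes) tracked resorufin from a G6PDH-diaphorase coupled GCK reaction. It contained 10 nM GST-GCK, 10 nM FLAG-GKRP, 5 mM glucose, 0.4 mM ATP in Hepes pH 7.6. Normalized to with/without-enzyme DMSO controls.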

Assay [10] addresses T1, Hexokinase-4 (Homo sapiens) + Glucokinase regulatory protein (Homo sapiens). As to the kind of experiment: qHTS assay for inhibitors of recombinant human GCK-GKRP interaction: ADP-Glo assay (AID 743206).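 Note: plate controls were DMSO plus enzyme for no effect and no enzyme for full effect.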 The procedure, abridged:
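Pin-transferred compounds meet a 15 nM GST-GCK/15 nM FLAG-GKRP/2 uM S6P mix (dispense concentrations). ATP is then added to 0.4 mM final with 5 mM glucose, and the reaction runs 60 min at room temperature. ADP is quantified luminescently.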

The target is the same in assay [11]. Put plainly: qHTS assay for inhibitors of recombinant human GCK-GKRP interaction: HTRF assay (AID 743207).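 Note: 0% = DMSO with GCK present and -100% = DMSO wells lacking GCK.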 The procedure, abridged:
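After 60 min equilibration at room temperature with anti-FLAG XL665 and anti-GST antibodies, FRET ratio (665/615 nm, excitation 320 nm) was read. Proteins: GST-GCK and FLAG-GKRP, each 5 nM, plus 2 uM S6P, pH 7.1 buffer; GCK-free wells define minimum signal.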

Assay [12] in a line: qHTS profiling of the MIPE4 collection as inhibitors of Plasmodium falciparum (3D7) proliferation (AID 743344; call rule not given here;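 note: scaled between DMSO vehicle wells and 0.29 µM artemisinin as full inhibition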). To be noted: P. falciparum 3D7 in erythrocytes, SYBR Green DNA fluorescence, 72 h; at 28.5 µM (top of the series) unless noted. An outline of the steps: (§1)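 Parasite DNA was quantified by SYBR Green I fluorescence (ex 485, em 535 nm) after overnight lysis in saponin/Triton buffer at room temperature. Cultures at 0.3% parasitemia and 2.5% hematocrit were first exposed to compound for 72 h at 37 C; signals were normalised to artemisinin (0.29 uM) and vehicle wells.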

Assay [13] is described as follows: qHTS profiling of the MIPE4 collection as inhibitors of Plasmodium falciparum (DD2) proliferation (AID 743345; call rule not given here). To be noted: P. falciparum Dd2 in erythrocytes, SYBR Green DNA, 72 h; at 28.5 µM (top of the series) unless noted. The procedure, abridged:
as §1

Assay [14] is described as follows: qHTS profiling of the MIPE4 collection as inhibitors of Plasmodium falciparum (DD2) proliferation (Rep 2) (AID 743346; call rule not given here). To be noted: P. falciparum Dd2 in erythrocytes, SYBR Green DNA, 72 h; at 28.5 µM (top of the series) unless noted. The procedure, abridged:
as §1
Throughout, for efficacy: 0% is about no effect.

T1 sequence (P35557 whole entry, looked up): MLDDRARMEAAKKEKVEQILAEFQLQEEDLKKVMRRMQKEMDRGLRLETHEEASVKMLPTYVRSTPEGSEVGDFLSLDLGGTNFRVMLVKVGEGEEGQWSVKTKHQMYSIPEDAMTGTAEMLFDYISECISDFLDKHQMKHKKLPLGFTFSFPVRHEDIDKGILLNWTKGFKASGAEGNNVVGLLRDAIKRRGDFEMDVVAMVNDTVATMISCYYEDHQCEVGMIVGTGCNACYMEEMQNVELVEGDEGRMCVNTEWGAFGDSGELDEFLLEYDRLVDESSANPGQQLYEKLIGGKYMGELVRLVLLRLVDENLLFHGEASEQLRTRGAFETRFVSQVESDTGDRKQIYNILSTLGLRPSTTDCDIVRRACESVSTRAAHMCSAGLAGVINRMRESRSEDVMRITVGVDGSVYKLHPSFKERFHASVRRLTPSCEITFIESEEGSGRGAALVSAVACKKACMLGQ
T1 sequence (Q14397 whole entry, looked up): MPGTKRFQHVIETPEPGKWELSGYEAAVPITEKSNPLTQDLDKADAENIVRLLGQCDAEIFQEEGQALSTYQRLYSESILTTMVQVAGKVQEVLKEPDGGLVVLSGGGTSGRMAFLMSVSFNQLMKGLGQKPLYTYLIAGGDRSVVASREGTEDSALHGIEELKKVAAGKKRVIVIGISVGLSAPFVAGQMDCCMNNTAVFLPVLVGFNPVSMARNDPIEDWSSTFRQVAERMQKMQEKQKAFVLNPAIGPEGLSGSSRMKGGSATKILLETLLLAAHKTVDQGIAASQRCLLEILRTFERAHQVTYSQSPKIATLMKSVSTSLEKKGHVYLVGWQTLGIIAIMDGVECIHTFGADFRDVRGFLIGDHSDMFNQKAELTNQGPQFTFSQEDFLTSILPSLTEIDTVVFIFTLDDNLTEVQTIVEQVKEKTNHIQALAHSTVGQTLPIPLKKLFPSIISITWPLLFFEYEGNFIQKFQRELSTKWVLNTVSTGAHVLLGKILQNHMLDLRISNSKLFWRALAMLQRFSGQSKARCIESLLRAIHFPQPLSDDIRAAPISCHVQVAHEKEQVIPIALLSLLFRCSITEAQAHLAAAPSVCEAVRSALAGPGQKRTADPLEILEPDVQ

Turning to `O=C1c2ccccc2C(=O)C1C(=O)C(c1ccccc1)c1ccccc1`, the result in assay [1] was inactive. In addition, the max response in assay [2] was -16.2% (inactive); in assay [3], 4.31% (inactive); in assay [4], -28.7% (inactive). The Potency entry in assay [5] was “inactive”. The efficacy in assay [6] is -17.4% (inactive).
`CCC1(CC)C(=O)C=CNC1=O`: the max response in assay [3] is -13.9% (inactive). Besides, the efficacy in [6] is -31% (inactive).
With `NNc1ccccc1`, the max response in assay [3] was -4.92% (inactive). For the same molecule, the efficacy in assay [6] was -13.5% (inactive).
With `Clc1ccc(C(c2ccc(Cl)cc2)C(Cl)(Cl)Cl)cc1`, the molecule was classed as inactive in assay [1]. Also, the max response in assay [2] was -18.5% (inactive) and -23.5% (inactive); in [3], 0.742% (inactive); in assay [4], -17.1% (inactive). Besides, in [5], the Potency was 50.1 µM (active). Besides, the efficacy in [6] is 25.5% (inactive).
As to `C[C@]12CCC(=O)C=C1CC[C@@H]1[C@@H]2CC[C@]2(C)C(=O)CC[C@@H]12`, the outcome in assay [1] and in assay [7] was inactive. Besides, the max response in assay [2] was 3.62% (inactive) and -13.2% (inactive); in assay [3], 5.73% (inactive); in assay [4], -2.66% (inactive). Moreover, the Potency result in assay [5] was “inactive”. For the same molecule, the efficacy in [6] was 19.1% (inactive).
For the molecule `CCCCC/C=C\C/C=C\C/C=C\C/C=C\CCCC(=O)NCC(=O)O`, the outcome in [8], in assay [9], in [10] and in assay [11] was inactive. For the same molecule, the efficacy in [6] is -13.8% (inactive).
With `CN1C(=O)NC(=O)C(C)(C2=CCCCC2)C1=O` (stereo unspecified), the max response in assay [3] is 8.57% (inactive) and 23.3% (inactive). In addition, in assay [6], the efficacy is 10.3% (inactive).
As for `O=[N+]([O-])O[C@H]1CO[C@H]2[C@@H]1OC[C@H]2O[N+](=O)[O-]`, the max response in [3] was 30.8% (inactive). Further, in assay [6], the efficacy is -25.2% (inactive).
Molecule `C[C@]12CC[C@H]3[C@@H](CC[C@@]45O[C@H]4C(O)=C(C#N)C[C@]35C)[C@H]1CC[C@H]2O` showed a parasite growth, % of DMSO control in assay [12] of 70.4%. In addition, the parasite growth remaining, % of DMSO control (lower = more inhibition) in assay [13] is 70.8%. In [14], this molecule registered a parasite growth, % of control (lower = inhibition) of 55.7%. For the same molecule, the efficacy in assay [6] was 26.8% (inactive).
